FAK blocker: blocks human focal adhesion kinase activity; biochemical FAK kinase activity assay; actives 0.84% (n = 97,000); AID 727; inhibition, %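 (tested at 7 µM)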; in the data active = inhibition above about 19%;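 also: 0% = DMSO and 100% = reference compound high control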
ERa coact pot: enhances coactivator binding to human estrogen receptor alpha; actives 1.3% (n = 86,000); P03372; coactivator binding (% of control), % at 25.6 µM; TR-FRET ERalpha-LBD/SRC-Cy5 coactivator binding, 2 h; 100 = basal binding, no effect; in the data active = activity above about 200%;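 also: binding measured in presence of low estradiol as agonist stimulus; 0% = peptide alone without receptor and 100% = receptor with peptide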
ERb SRC1 inh: ER-beta (human) coactivator binding inhibition | Q92731 | TR-FRET ER-beta LBD / SRC1-Cy5 peptide binding; receptor agonist-loaded with 1 µM estradiol | inhibition, % at 25.6 µM | actives 1.3% (n = 86,000);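 active = compounds whose percent inhibition of the receptor-coactivator binding signal exceeds about 50% in the single-dose screen, limit read from the data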;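 also: 0% = receptor plus peptide wells without compound and 100% = peptide-only wells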
Target sequence (Q92731 whole entry, looked up, the tested form may be a part): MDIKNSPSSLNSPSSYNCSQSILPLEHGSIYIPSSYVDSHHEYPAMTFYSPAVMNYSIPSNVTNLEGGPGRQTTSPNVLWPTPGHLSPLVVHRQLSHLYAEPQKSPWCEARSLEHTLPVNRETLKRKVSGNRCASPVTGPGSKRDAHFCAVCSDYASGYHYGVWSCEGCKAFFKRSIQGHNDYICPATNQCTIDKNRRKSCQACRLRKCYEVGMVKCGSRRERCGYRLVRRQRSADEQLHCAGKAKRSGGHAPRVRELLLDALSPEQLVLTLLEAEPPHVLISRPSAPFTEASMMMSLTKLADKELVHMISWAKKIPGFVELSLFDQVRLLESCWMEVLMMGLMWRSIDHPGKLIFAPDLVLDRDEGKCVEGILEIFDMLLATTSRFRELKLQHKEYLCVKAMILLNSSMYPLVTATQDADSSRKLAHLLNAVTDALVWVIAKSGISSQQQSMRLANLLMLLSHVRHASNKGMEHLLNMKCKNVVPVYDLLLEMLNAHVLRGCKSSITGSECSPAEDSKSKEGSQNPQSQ
ERa coact inh: ER-alpha (human) coactivator binding inhibition | P03372 | TR-FRET ER-alpha LBD / SRC-1 peptide, estradiol-bound | inhibition, % at 25.6 µM | actives 1.7% (n = 86,000) | AID 629; in the data active = inhibition above about 50%;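 also: 0% = receptor plus peptide control and 100% = peptide only without receptor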
Mac1 fbg inh: inhibitors of human CD11b/CD18 binding to fibrinogen. P05107+P11215. K562 CD11b/CD18 adhesion to fibrinogen, ATPlite luminescence; Mn2+ added to activate the integrin. inhibition, % at 10 µM. actives 0.54% (n = 93,000). AID 1497;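 active = primary inhibition of 50% or more at 10 µM, then 40% or more on retest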
Mac1 fbg enh: CD11b/CD18-fibrinogen binding enhancement | actives 0.07% (n = 93,000) | AID 1499 | P05107+P11215 | activation, % at 10 µM | K562 CD11b/CD18 adhesion to fibrinogen, ATPlite luminescence;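 active = 10 µM primary screen giving 50% or more activity, confirmed by 40% or more on retest at that dose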
Active calls of the source: *; . = no result shown; [ ] = remark or other dose. Shown are actives, neighbours in structure and some others; about 3.5% of the full set was active somewhere.

SMILES	FAK blocker	ERa coact pot	ERb SRC1 inh	ERa coact inh	Mac1 fbg inh	Mac1 fbg enh
CSc1ccccc1NC(=O)c1noc2c1CCC2	9	52	86*	92*[fluorescence artefact?]	-15	18
c1ccc(CCCNc2ncnc3nc[nH]c23)cc1	.	112	-14	-2	8	-4
Cc1ccc(N=Cc2c(O)n(-c3ccc4c(c3)OCO4)c(=O)c3ccccc23)cc1	1	31	34	69*	6	0
O=C(COc1ccc(-n2cnnn2)cc1)NC1CCCCC1	.	106	24	7	-3	-2
Cc1cc(C)c2nc3s/c(=C/c4ccccc4)c(=O)n3c2c1	0	.	.	.	57*	-5
COc1ccc(NS(=O)(=O)c2ccc(N)c(C(=O)O)c2)cc1	0	69	19	57*[fluorescence artefact?]	-5	1
COc1cc(NC(=O)CSc2nnnn2-c2ccccc2)cc(OC)c1OC	2	229*[fluorescence artefact?]	9	11	-9	-2
CCn1c2ccccc2c2cc(NC(=O)Cc3ccc(S(=O)(=O)N4CCOCC4)s3)ccc21	10	91	23	1	-6	110
CC(C)(C)NC(=O)NC(=O)CSc1nnc(COc2ccccc2Cl)o1	3	91	-15	-2	10	1
O=C(O)c1cccc(CSc2nc(-c3ccc(Cl)cc3)cc(C(F)(F)F)n2)c1	4	.	.	.	75*	-3
Cc1ccc(-c2nnc(CSc3nc4cc5c(cc4cc3C)OCO5)o2)cc1	2	206*[fluorescence artefact?]	60*	77*[fluorescence artefact?]	10	0
COC(=O)c1cc2sc(Cl)cc2n1CC(=O)Nc1ccc(OC)c(OC)c1OC	3	109	25	54*[fluorescence artefact?]	.	.
O=C(NCCN1CCCCCC1)c1ccc(CS(=O)(=O)c2ccc(Br)cc2)o1	6	66	50	81*[fluorescence artefact?]	14	44
O=C(NCc1ccco1)C1CCN(c2nc3ccccc3n2Cc2ccc(F)cc2)CC1	-1	90	-10	6	1	6
CCOC(=O)c1sc(NC(=O)C2CCCO2)c(C(=O)OCC)c1C (stereo not given)	.	73	49	57*	8	2
Clc1ccc(Sc2cc(Cl)c(-c3ccccc3)nn2)cc1	9	.	.	.	.	.
COc1cccc(CNC(=O)CN(c2cc(C)cc(C)c2)S(=O)(=O)c2c(C)noc2C)c1	-6	125	-3	0	-14	-3
CC12CCCCC1(O)[N+](=O)C1=C(CCCC1)N2[O-] (stereo not given)	0	68	66*	39	-9	-1
O=C(NCc1cccnc1)C1c2ccccc2C(=O)N1Cc1ccccc1 (stereo not given)	1	109	-2	-6	-20	-2
COc1cccc(-c2nc(CS(=O)(=O)CC(=O)Nc3cc(C)ccc3C)c(C)o2)c1	-3	214*[fluorescence artefact?]	12	16	-12	5
CCN1CCc2nc(SCC(=O)Nc3ccc(OC)cc3)c(C#N)cc2C1	.	11	5	39	-10	3
COc1cccc(NS(=O)(=O)c2ccc3[nH]cc(C(=O)NCCN4CCOCC4)c(=O)c3c2)c1	-3	53	-22	26	-3	-3
CC(=O)Nc1nc2n(n1)C(c1ccccc1)C=C(c1ccccc1)N2 (stereo not given)	4	100	12	-1	-15	-6
CCc1nc(Nc2ccccc2)c2oc3ccccc3c2n1	3	.	.	.	-6	6
CC(/C=N/NC(=O)c1ccc(Br)cc1)=C\c1ccccc1	9	151	2	20	7	9
SMILES	FAK blocker	ERa coact pot	ERb SRC1 inh	ERa coact inh	Mac1 fbg inh	Mac1 fbg enh
C/C(CC(=O)Nc1ccccc1[N+](=O)[O-])=N\NC(=O)COc1ccccc1C	-1	.	.	.	-12	3
CCn1c(SCC(=O)N2CCCc3ccccc32)nnc1-c1cccs1	-1	93	-11	-8	2	0
S=C(Nc1ccccc1Oc1ccccc1)Nc1cccc(Cl)c1Cl	.	.	.	.	98	-7
O=C1CCNc2cc3ccccc3cc21	10	21	78*[fluorescence artefact?]	82*[fluorescence artefact?]	24	38
CCC(C)N1CC(O)=C(c2nc3ccccc3[nH]2)C1=N (stereo not given)	3	88	-5	-10	-10	1
Cc1c(Cl)cccc1-n1nnnc1-c1cccs1	.	92	-1	-1	-12	1
COc1cccc(N2CCN(c3ncccn3)CC2)c1	-1	338*[fluorescence artefact?]	-2	-2	.	.
Cc1nc2c(Br)cc(Br)cc2cc1O	2	81	22	8	90*	-6
CC(C)(C)C(=O)Nc1nc(=S)ss1	-1	101	-4	-6	66*	-6
O=C(Nc1ccc2oc(-c3ccccc3F)nc2c1)c1cncc(Br)c1	15	164	28	54*	0	64
Cc1ccc(C(=O)Oc2ccc([N+](=O)[O-])cc2)cc1S(=O)(=O)N1CCCCCC1	.	.	.	.	38	-6
O=S(=O)(c1ccc(N2CC=C(c3ccccc3)CC2)nc1)N1CCCC1	.	126	1	2	7	1
Cn1c(CSc2nc3ccccc3s2)n[nH]c1=S	2	97	-6	-9	-64	-2
O=C(COC(=O)C1CCCCC1C(=O)N1CCc2ccccc21)NCc1ccco1 (stereo not given)	.	83	42	50*[fluorescence artefact?]	4	0
CCC(=O)OCCCCCCOc1ccc(C(=O)O)cc1	7	.	.	.	6	1
O=C(Nc1nc(-c2cccs2)cs1)c1cc2ccccc2oc1=O	3	.	.	.	.	.
NC(=O)CCn1nc(-c2ccc(Cl)cc2)c2ccccc2c1=O	-1	115	-5	-9	-11	5
COc1ccc2nc3oc(C(=O)Nc4ccc(OC)c(OC)c4)cc3cc2c1	3	108	41	63*[fluorescence artefact?]	-41	18
CCOc1cc(C2c3c(oc4cc(C)c(Cl)cc4c3=O)C(=O)N2Cc2ccco2)ccc1O (stereo not given)	-2	106	46	84*[fluorescence artefact?]	-3	0
